Screen size: about 310,000 compounds; about 14,000 (4.5%) showed an effect of 50% or more. Effects have a minus sign here. Shown is part of a subset that was picked to be rich in strong results.
biological target: human ether-à-go-go-related gene (hERG) potassium channel (human, UniProt Q12809); assay: primary screen, population patch clamp on CHO cells stably expressing hERG; higher = less effect of the substance
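Further: peak tail current of the secondary pulse compared with the same well before compound.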

Sequence of human ether-à-go-go-related gene (hERG) potassium channel (Q12809 whole entry, looked up): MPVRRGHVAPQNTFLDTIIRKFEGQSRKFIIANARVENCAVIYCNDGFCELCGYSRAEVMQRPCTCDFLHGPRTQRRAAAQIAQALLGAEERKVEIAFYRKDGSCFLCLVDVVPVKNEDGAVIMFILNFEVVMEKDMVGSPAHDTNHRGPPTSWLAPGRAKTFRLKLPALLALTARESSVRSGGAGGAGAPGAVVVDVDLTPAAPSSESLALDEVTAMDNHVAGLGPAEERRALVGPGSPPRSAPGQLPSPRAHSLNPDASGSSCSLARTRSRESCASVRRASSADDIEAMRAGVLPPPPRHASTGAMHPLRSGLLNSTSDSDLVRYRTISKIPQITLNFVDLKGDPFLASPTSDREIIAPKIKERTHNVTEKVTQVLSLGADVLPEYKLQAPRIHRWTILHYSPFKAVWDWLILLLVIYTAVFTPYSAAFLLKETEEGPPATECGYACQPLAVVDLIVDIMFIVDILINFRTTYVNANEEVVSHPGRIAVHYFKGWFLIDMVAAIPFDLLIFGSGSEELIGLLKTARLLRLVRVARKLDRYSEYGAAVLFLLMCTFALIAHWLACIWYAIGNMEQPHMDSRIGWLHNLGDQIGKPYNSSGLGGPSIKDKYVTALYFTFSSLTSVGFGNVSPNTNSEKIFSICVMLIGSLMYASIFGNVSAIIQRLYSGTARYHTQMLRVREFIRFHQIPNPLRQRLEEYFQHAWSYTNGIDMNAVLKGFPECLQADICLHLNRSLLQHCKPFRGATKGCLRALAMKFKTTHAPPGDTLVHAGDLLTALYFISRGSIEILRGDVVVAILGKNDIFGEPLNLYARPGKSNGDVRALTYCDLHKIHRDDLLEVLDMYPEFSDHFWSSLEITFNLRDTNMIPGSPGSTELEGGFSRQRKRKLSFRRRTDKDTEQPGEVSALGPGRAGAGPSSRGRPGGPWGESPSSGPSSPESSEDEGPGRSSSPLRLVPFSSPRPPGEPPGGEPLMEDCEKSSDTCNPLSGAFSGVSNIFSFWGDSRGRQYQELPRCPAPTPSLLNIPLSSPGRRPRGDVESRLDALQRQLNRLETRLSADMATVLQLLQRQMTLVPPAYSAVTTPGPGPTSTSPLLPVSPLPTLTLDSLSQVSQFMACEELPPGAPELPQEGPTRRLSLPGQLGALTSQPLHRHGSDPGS

Compound	hERG current change (%, negative = inhibition) at 10uM [%]
COc1ccc(N2CCN(c3ccc([N+](=O)[O-])cc3Cl)CC2)cc1	-12.1
Cc1cc(C(=O)OCC(=O)Nc2cccc(S(=O)(=O)N3CCOCC3)c2)c(C)o1	-19.6
COCc1cc(CN2CCN(CCc3ccccc3)C(CCO)C2)ccc1OC (stereo not shown)	-56.9
CCC(C)(C)n1nnnc1C(c1ccc2ncccc2c1)N1CCCCCC1 (stereo not shown)	6.75
COc1cc(C)c(S(=O)(=O)NOCc2ccc([N+](=O)[O-])cc2)c(C)c1C	8.43
CCOc1ccc(-n2c(C)nc3cc(C(=O)NCC4CCCO4)ccc32)cc1 (stereo not shown)	-15.2
C/C(=N\O)c1ccc2c3ccccc3n(C)c2c1	25.3
O=C(Nc1ccc(N2CCN(C(=O)c3ccccc3)CC2)c(Cl)c1)c1ccc(Br)o1	-58.2
Cc1cc(/C=C(/C#N)C(=O)O)c(C)n1-c1cccc2ccccc12	20.1
COc1ccccc1/C=C1\SC(=S)N(NS(=O)(=O)c2ccccc2)C1=O	8.33
CCCN(CCC)C(=O)CCSCCC(=O)N(CCC)CCC	14.5
O=C(c1cnc2ccccc2n1)N1CCN(c2ccc(C(F)(F)F)cn2)CC1	-17.1
O=C(CNC(=O)c1ccc(OC(F)F)cc1)NCC1CCCO1 (stereo not shown)	2.87
CCOC(=O)c1nnn(-c2nonc2-c2ccccc2)c1C	-25.2
COC(=O)C1=C(c2ccc(F)cc2OCc2ccccc2)C[C@@H]2CC[C@H]1N2C(=O)NCCO	3.42
O=C(c1nc2ccccn2c1CN1CCN(c2ccccc2O)CC1)N1CCCC1	34.7
CS(=O)(=O)NCCNc1ccc(C(F)(F)F)cc1[N+](=O)[O-]	-6.08
Nc1c(C=C2C=CC(=O)C=C2)c(=O)nc2sc(CC(=O)N3CCCC3)nn12	8.79
Cn1cc(C(c2ccccc2OCC(=O)O)c2cn(C)c3ccccc23)c2ccccc21	3.58
COC(C(=O)Nc1cccc([N+](=O)[O-])c1)c1ccccc1 (stereo not shown)	1.56
CCOC(=O)Cc1csc(NC(=O)CSc2nnc(-c3ccncc3)n2Cc2ccco2)n1	-5.63
CC1(c2nnc(-c3ccncc3)o2)CC(c2c(Cl)cccc2Cl)=NO1 (stereo not shown)	-69.8
CC(=O)c1ccc(N2CCN(C(=O)CN3C(=O)NC4(CCCCC4)C3=O)CC2)c(F)c1	0.416

Compound	hERG current change (%, negative = inhibition) at 10uM [%]
CCOC(=O)c1ccc(N2C(=O)c3n[nH]c(C)c3C2c2cccnc2)cc1 (stereo not shown)	-17.2
CN(Cc1ccc(OC(F)F)cc1)C(=O)c1ccc2nccnc2c1	-67.8
Cc1cccn2c(=O)c3cc(C(=O)NCc4ccco4)c(=N)n(C4CCCCC4)c3nc12	-77.4
O=C(Nc1ccc(NC(=O)c2ccc3c(c2)OCO3)cc1)c1cccc(Cl)c1	24.9
Fc1ccc(Br)cc1C1C=C(c2ccc(Br)s2)Nc2ncnn21 (stereo not shown)	9
Cc1c(C(=O)NCc2ccccc2)oc2ccc(S(=O)(=O)N3CCCC3)cc12	2.65
CC(=O)c1ccc(NC(=O)CSc2nnc(-c3ccoc3C)n2Cc2ccccc2)cc1	-30.8
Cc1cccn2c(=O)c(/C=C(\C#N)S(=O)(=O)c3ccccc3)c(N3CCN(Cc4ccccc4)CC3)nc12	-4.68
O=C(Nc1cc(S(=O)(=O)N2CCCCC2)ccc1Cl)c1ccc(F)cc1	-8.99
O=C(NCc1ccc(Cl)cc1)C1CCN(C(=O)c2ccco2)CC1	-41.4
NC(=O)C1CCN(C2=C(NS(=O)(=O)c3ccc(Br)cc3)C(=O)c3ccccc3C2=O)CC1	-72.1
COc1ccc(CC(=O)NC(C)CCc2ccccc2)cc1 (stereo not shown)	5.43
Cc1ccc(-n2c(SCc3ccc(C#N)cc3)nnc2-c2ccccn2)cc1	-48.7
Cc1ccc(C(=O)Nc2c(C)n(C)n(-c3ccccc3)c2=O)cc1S(=O)(=O)N1CCOCC1	0.249
Cc1ccc(-n2ncc3c2CC(C)(C)CC3NC(=O)CCc2ccncc2)cc1 (stereo not shown)	-72.2
COc1ccc(N2CCN(C(=O)c3cccc(Br)c3)CC2)c([N+](=O)[O-])c1	-87.1
O=C(NC1CCCC1)c1ccccc1OCc1ccccc1	-39.6
O=C1/C(=C\c2ccccc2)C2OCC=C3CN4CCC56c7ccccc7N1C5C2C3CC46 (stereo not shown)	-53.4
Cc1nn(Cc2ccc(Cl)cc2)c(C)c1NC(=O)c1ccc([N+](=O)[O-])cc1	-72.6
CCOC(=O)c1c(C)n(C)c2ccc(O)c(CN(C)C)c12.O=C(O)C(=O)O	-6.82
COc1ccc(CN2C(=O)NC3(CCOc4ccccc43)C2=O)cc1F (stereo not shown)	-13.4
CCCCN(CCCC)CC(O)COc1ccccc1C(=O)Nc1ccccc1 (stereo not shown)	-98.7
CCC(C)NC(=O)CNC(=S)N(CCCN1CCOCC1)Cc1cccs1 (stereo not shown)	-14.4
